Experimental data from PubChem BioAssay AID1159580 (chemical genetic matrix, 2015).
Several values for one entry are separate records, joined by “and”; a condition that tells them apart may be missing. Equal entries are not always repeated. Screen size: about 5,500 compounds; about 2,000 (36%) were called active. Not shown: some 18% with an inconclusive outcome. Cut-off read from the data, not from the text of the source: active = normalized growth mostly below about 0.91 (no sharp cut-off); inconclusive = no clear call, values can overlap the other calls; inactive = mostly above about 0.92. Some of the results follow.

Assay: chemical genetic growth profiling, strain panel (AID 1159580);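 note: tested at 20 µM; growth read once vehicle control cultures reached saturation at 30 °C; 1 = growth at the plate median or of vehicle wells; lower values mean less growth of the strain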
Details: S. cerevisiae deletion strains, growth OD

Measured: normalized growth

N[C@H](Cc1ccccc1)C(=O)O
inactive: locus YAL013W, strain DEP1, hits give low values 1.02 | locus YAL021C, strain ccr4, hits give low values 1.01 | locus YAL026C, strain drs2, hits give low values 1 | locus YAL030W, strain snc1, hits give low values 1.01 | locus YBL061C, strain skt5, hits give low values 1 | locus YBR009C, strain hhf1, hits give low values 0.968 | locus YBR021W, strain FUR4, hits give low values 0.98 | locus YBR023C, strain chs3, hits give low values 1.01 | locus YBR171W, strain sec66, hits give low values 0.99 | locus YBR229C, strain ROT2, hits give low values 1.01 | locus YBR231C, strain swc5, hits give low values 0.971 | locus YBR279W, strain paf1, hits give low values 0.999 | locus YCL011C, strain gbp2, hits give low values 1 | locus YCL016C, strain dcc1, hits give low values 1.03 | locus YCL029C, strain bik1, hits give low values 1 | locus YCL069W, strain vba3, hits give low values 0.988 | locus YCR088W, strain abp1, hits give low values 0.987 | locus YDL005C, strain med2, hits give low values 0.997 | locus YDL035C, strain GPR1, hits give low values 1.02 | locus YDL040C, strain nat1, hits give low values 1 | locus YDL074C, strain BRE1, hits give low values 1.05 | locus YDL101C, strain DUN1, hits give low values 1.01 | locus YDL134C, strain PPH21, hits give low values 1.01 | locus YDL185W, strain tfp1, hits give low values 1 | locus YDL192W, strain arf1, hits give low values 1.01 | locus YDR001C, strain nth1, hits give low values 0.987 | locus YDR069C, strain doa4, hits give low values 0.997 | locus YDR101C, strain arx1, hits give low values 1.01 | locus YDR137W, strain rgp1, hits give low values 0.982 | locus YDR150W, strain NUM1, hits give low values 1.02 | locus YDR159W, strain sac3, hits give low values 0.935 | locus YDR162C, strain NBP2, hits give low values 1.02 | locus YDR195W, strain ref2 0.961 | locus YDR297W, strain sur2, hits give low values 1 | locus YDR318W, strain mcm21, hits give low values 0.993 | locus YDR334W, strain swr1, hits give low values 0.946 | locus YDR335W, strain msn5, hits give low values 0.994 | locus YDR388W, hits give low values 1.01 | locus YDR392W, strain spt3, hits give low values 0.965 | locus YDR502C, strain sam2, hits give low values 1 | locus YEL003W, strain gim4, hits give low values 0.983 | locus YEL037C, strain rad23, hits give low values 0.976 | locus YEL061C, strain CIN8 (second series), hits give low values 0.962 | locus YEL061C, strain CIN8, hits give low values 1.01 | locus YER015W, strain faa2, hits give low values 0.993 | locus YER016W, strain bim1, hits give low values 1.02 | locus YER110C, hits give low values 1 | locus YER111C, strain swi4, hits give low values 0.999 | locus YER155C, strain BEM2 (second series), hits give low values 0.99 | locus YER155C, strain BEM2, hits give low values 1 | locus YER167W, strain BCK2, hits give low values 1.01 | locus YFR010W, strain ubp6, hits give low values 0.942 | locus YGL078C, strain dbp3, hits give low values 1.02 | locus YGL086W, strain mad1, hits give low values 1.01 | locus YGL167C, strain pmr1, hits give low values 0.983 | locus YGL173C, strain kem1, hits give low values 0.97 | locus YGL227W, strain vid30, hits give low values 0.98 | locus YGL240W, strain doc1, hits give low values 0.955 | locus YGL248W, strain PDE1, hits give low values 1 | locus YGL253W, strain hxk2, hits give low values 1 | locus YGR078C, strain PAC10, hits give low values 1.05 | locus YGR135W, strain pre9, hits give low values 1 | locus YGR229C, strain SMI1, hits give low values 1.03 | locus YGR252W, strain gcn5, hits give low values 0.935 | locus YHR013C, strain ard1, hits give low values 1 | locus YHR027C, strain rpn1, hits give low values 0.996 | locus YHR030C, strain SLT2, hits give low values 1.02 and 1.05 | locus YHR079C, strain IRE1 (second series), hits give low values 1.01 | locus YHR079C, strain IRE1, hits give low values 1.06 | locus YHR094C, strain hxt1, hits give low values 1 | locus YHR129C, strain ARP1, hits give low values 1.01 | locus YHR142W, strain chs7, hits give low values 0.992 | locus YHR200W, strain rpn10, hits give low values 1 | locus YIL066C, strain RNR3, hits give low values 1.02 | locus YIL073C, strain SPO22, hits give low values 1.04 | locus YIL125W, strain kgd1, hits give low values 0.994 | locus YIR030C, strain dcg1, hits give low values 1.02 | locus YJL092W, strain hpr5, hits give low values 1 | locus YJL095W, strain BCK1 (second series), hits give low values 0.996 | locus YJL095W, strain BCK1, hits give low values 1.02 and 1.05 | locus YJL115W, strain asf1, hits give low values 0.979 | locus YJL129C, strain trk1, hits give low values 1 | locus YJL134W, strain LCB3, hits give low values 1.01 | locus YJL154C, strain vps35, hits give low values 0.977 | locus YJL164C, strain tpk1, hits give low values 0.979 | locus YJL166W, strain qcr8, hits give low values 0.981 | locus YJL168C, strain set2, hits give low values 0.992 | locus YJL187C, strain SWE1 (second series), hits give low values 1.02 | locus YJL187C, strain SWE1, hits give low values 1.02
